Measured values taken from the supplement of paper PMC10849652.
About 7,900 targets were measured; listed, in parts, are those with a hit and a random draw of the rest. About 0.6% of all pairs of compound and target were hits. Unmarked numbers belong to inactive results.

Experiments:
Test in all cases: log2 fold change, soluble protein after heating vs DMSO (PISA); higher = thermal stabilisation; K562 cells, 10 uM, 30 min; active = over 0.2 and 3.5 SD of the protein, either way, in both replicates (recomputed)
bafetinib = compound: Cc1ccc(NC(=O)c2ccc(CN3CC[C@H](N(C)C)C3)c(C(F)(F)F)c2)cc1Nc1nccc(-c2cncnc2)n1 [bafetinib]
Outline: (§1)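 Soluble protein was defined as the supernatant after 21,000xg for 90 min. It came from K562 cells at 2×10^6 cells/mL given 10 μM compound for 30 min, heated in aliquots for 3 min across 48°C-58°C, pooled, and extracted in PBS with 0.5% NP-40 at 4°C, and was quantified by TMTpro 16plex LC-MS/MS with equalised channel sums. Thermal stability against control samples, from duplicates, is reported as log2 fold change.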

[1] = compound: Cc1cccc(CC(=O)N2CCc3c2ccc(-c2cn(C)c4ncnc(N)c24)c3F)n1
Outline: as §1

nilotinib = compound: Cc1cn(-c2cc(NC(=O)c3ccc(C)c(Nc4nccc(-c5cccnc5)n4)c3)cc(C(F)(F)F)c2)cn1 [nilotinib]
Outline: as §1

[2] = compound: Cc1nc(Nc2n[nH]c3c2CN(C(=O)N[C@H](CN(C)C)c2ccccc2)C3(C)C)c2sccc2n1
Outline: as §1

dasatinib = compound: Cc1nc(Nc2ncc(C(=O)Nc3c(C)cccc3Cl)s2)cc(N2CCN(CCO)CC2)n1 [dasatinib]
Outline: as §1

[3] = compound: Cc1ncc(-c2ccnc(Nc3ccc(S(C)(=O)=O)cc3)n2)n1C(C)C
Outline: as §1

[4] = compound: Cn1cc(-c2ccc3c(c2)CCN3C(=O)Cc2cccc(C(F)(F)F)c2)c2c(N)ncnc21
Outline: as §1

[5] = compound: Cn1cc(-c2ccc3nnc(C(F)(F)c4ccc5ncccc5c4)n3n2)cn1
Outline: as §1

tipifarnib = compound: Cn1cncc1[C@@](N)(c1ccc(Cl)cc1)c1ccc2c(c1)c(-c1cccc(Cl)c1)cc(=O)n2C [tipifarnib]
Outline: as §1

mubritinib = compound: FC(F)(F)c1ccc(/C=C/c2nc(COc3ccc(CCCCn4ccnn4)cc3)co2)cc1 [mubritinib]
Outline: as §1

[6] = compound: NC(=O)Nc1cc(-c2cccc(F)c2)sc1C(=O)N[C@H]1CCCNC1
Outline: as §1

[7] = compound: NC(=O)c1cnc(N[C@@H]2CCCC[C@@H]2N)nc1Nc1cccc(-n2nccn2)c1
Outline: as §1

[8] = compound: NC1(c2ccc(-c3nc4ccn5c(=O)[nH]nc5c4cc3-c3ccccc3)cc2)CCC1
Outline: as §1

[9] = compound: NCC(=O)Nc1ccc(-n2nc(C(F)(F)F)cc2-c2ccc3c(ccc4ccccc43)c2)cc1
Outline: as §1

entinostat = compound: Nc1ccccc1NC(=O)c1ccc(CNC(=O)OCc2cccnc2)cc1 [entinostat]
Outline: as §1

vorinostat = compound: O=C(CCCCCCC(=O)Nc1ccccc1)NO [vorinostat]
Outline: as §1

citarinostat = compound: O=C(CCCCCCNC(=O)c1cnc(N(c2ccccc2)c2ccccc2Cl)nc1)NO [citarinostat]
Outline: as §1

silmitasertib = compound: O=C(O)c1ccc2c(c1)nc(Nc1cccc(Cl)c1)c1ccncc12 [silmitasertib]
Outline: as §1

[10] = compound: O=C1NC(=O)C(c2cnc3ccccn23)=C1c1cn2c3c(cc(F)cc13)CN(C(=O)N1CCCCC1)CC2
Outline: as §1

[11] = compound: c1cc(OCCN2CCCCC2)cc(-c2n[nH]c3ccc(-c4nnc[nH]4)cc23)c1
Outline: as §1

Sequence of UniProt Q6QNY0 (Q6QNY0 whole entry, looked up): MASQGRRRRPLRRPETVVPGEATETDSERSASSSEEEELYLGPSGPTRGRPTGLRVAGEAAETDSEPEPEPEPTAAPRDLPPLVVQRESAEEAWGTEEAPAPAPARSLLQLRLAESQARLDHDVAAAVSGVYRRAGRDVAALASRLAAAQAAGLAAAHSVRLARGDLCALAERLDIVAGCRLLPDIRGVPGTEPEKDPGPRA
Sequence of UniProt Q9UQB8 (Q9UQB8 whole entry, looked up): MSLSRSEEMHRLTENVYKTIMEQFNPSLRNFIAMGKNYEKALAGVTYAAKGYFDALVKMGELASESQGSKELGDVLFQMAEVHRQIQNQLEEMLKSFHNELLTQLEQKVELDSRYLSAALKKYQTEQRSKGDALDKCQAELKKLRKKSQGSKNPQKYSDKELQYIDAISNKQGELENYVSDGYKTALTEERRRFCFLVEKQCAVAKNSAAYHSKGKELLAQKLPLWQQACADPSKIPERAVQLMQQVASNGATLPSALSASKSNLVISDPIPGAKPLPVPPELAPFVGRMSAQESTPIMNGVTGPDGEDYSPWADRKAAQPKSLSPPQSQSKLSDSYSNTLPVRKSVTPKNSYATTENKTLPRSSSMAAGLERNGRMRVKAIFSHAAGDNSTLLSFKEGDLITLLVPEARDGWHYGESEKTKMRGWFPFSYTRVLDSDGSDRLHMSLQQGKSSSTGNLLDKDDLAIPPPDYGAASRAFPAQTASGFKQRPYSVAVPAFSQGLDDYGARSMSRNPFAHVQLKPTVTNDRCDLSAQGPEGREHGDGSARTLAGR
Sequence of UniProt P21283 (P21283 whole entry, looked up): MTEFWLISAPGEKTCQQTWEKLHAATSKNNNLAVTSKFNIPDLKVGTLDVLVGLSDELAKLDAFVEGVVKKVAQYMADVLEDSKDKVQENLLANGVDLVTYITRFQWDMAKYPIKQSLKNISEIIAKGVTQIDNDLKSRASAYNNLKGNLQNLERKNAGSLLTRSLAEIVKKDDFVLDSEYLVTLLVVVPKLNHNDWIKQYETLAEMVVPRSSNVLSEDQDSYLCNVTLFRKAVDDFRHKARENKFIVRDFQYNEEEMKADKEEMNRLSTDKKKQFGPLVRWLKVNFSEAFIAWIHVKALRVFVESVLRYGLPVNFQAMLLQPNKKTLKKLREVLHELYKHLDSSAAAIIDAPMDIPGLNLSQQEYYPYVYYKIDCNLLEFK
Sequence of UniProt Q9UEY8 (Q9UEY8 whole entry, looked up): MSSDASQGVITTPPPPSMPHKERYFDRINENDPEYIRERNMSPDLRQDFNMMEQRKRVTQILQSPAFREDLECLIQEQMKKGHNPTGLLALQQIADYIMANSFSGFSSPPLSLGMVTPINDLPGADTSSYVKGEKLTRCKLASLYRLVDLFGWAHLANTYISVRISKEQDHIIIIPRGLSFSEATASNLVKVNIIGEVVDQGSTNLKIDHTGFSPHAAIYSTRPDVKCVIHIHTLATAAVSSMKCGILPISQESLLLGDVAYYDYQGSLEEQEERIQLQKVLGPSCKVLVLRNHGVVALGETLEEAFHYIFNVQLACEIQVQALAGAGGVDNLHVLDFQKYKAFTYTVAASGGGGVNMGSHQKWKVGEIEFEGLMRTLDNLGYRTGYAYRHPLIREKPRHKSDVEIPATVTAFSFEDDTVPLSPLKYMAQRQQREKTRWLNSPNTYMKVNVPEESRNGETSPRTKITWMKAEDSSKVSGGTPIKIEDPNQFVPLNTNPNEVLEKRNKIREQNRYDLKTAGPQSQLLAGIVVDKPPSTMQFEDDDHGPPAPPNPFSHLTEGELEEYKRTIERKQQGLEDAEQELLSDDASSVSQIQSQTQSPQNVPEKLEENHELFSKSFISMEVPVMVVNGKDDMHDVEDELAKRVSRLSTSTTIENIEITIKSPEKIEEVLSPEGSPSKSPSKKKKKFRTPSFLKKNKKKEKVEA
Sequence of UniProt O15254 (O15254 whole entry, looked up): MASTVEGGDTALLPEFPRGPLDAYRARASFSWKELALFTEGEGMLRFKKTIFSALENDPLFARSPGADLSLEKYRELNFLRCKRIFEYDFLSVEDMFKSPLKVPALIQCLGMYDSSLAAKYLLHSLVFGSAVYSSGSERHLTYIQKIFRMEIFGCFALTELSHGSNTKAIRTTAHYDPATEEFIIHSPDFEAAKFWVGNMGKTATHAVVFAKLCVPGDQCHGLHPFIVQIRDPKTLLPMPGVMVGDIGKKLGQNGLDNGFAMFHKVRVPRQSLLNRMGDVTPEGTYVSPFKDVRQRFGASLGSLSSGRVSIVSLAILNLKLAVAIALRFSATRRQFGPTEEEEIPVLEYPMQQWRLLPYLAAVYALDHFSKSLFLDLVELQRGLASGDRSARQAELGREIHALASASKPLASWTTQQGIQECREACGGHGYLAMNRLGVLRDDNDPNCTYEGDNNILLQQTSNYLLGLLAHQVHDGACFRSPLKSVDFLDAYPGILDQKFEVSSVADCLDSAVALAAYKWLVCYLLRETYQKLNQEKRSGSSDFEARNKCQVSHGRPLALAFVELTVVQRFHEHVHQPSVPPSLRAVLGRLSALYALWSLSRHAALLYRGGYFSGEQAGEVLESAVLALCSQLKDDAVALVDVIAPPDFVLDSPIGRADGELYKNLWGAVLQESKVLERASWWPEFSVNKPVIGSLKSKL
Sequence of UniProt P17544 (P17544 whole entry, looked up): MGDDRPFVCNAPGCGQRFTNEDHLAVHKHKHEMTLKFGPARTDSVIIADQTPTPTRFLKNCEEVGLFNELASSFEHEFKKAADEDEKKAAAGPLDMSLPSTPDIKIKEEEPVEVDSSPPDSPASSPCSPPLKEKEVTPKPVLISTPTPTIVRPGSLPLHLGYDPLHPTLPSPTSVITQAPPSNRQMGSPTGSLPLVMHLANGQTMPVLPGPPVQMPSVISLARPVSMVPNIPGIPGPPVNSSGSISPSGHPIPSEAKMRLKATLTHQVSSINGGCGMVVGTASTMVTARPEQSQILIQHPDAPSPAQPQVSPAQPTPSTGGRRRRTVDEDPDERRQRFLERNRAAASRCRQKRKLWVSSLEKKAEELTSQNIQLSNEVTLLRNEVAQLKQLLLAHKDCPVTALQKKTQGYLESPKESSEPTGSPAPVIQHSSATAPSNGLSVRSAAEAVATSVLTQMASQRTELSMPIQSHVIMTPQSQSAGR
Sequence of UniProt Q9UKG1 (Q9UKG1 whole entry, looked up): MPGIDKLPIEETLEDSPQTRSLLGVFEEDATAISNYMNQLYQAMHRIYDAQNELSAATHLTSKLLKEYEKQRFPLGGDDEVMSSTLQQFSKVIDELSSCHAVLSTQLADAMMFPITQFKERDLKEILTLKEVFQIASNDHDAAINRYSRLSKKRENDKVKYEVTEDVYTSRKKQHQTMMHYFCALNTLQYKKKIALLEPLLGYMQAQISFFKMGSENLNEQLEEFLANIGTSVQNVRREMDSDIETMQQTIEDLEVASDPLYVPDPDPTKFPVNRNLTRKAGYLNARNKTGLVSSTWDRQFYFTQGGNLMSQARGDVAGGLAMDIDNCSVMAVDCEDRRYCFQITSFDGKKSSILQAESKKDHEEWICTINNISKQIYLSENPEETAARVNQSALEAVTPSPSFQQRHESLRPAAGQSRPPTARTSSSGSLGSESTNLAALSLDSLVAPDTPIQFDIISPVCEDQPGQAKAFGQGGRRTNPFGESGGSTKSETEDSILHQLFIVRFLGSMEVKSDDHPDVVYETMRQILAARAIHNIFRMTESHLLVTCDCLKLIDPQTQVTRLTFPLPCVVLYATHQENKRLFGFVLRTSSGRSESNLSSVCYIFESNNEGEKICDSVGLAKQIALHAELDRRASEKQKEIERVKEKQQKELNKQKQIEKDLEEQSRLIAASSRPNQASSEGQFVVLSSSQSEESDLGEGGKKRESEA
Sequence of UniProt Q04771 (Q04771 whole entry, looked up): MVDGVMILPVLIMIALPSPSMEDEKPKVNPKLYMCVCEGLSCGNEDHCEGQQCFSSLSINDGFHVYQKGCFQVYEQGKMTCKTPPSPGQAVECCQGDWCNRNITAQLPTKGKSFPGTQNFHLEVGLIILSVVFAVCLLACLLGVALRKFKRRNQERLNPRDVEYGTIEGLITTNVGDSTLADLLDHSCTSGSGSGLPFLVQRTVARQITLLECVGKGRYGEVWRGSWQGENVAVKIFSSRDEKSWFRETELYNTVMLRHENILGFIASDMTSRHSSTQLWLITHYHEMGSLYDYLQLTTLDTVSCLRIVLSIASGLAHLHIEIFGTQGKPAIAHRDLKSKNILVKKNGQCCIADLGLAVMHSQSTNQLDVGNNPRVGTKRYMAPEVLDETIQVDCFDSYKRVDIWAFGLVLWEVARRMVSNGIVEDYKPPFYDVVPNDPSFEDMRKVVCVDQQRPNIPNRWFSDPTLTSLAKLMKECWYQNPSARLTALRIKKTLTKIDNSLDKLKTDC
Sequence of UniProt Q9UNK9 (Q9UNK9 whole entry, looked up): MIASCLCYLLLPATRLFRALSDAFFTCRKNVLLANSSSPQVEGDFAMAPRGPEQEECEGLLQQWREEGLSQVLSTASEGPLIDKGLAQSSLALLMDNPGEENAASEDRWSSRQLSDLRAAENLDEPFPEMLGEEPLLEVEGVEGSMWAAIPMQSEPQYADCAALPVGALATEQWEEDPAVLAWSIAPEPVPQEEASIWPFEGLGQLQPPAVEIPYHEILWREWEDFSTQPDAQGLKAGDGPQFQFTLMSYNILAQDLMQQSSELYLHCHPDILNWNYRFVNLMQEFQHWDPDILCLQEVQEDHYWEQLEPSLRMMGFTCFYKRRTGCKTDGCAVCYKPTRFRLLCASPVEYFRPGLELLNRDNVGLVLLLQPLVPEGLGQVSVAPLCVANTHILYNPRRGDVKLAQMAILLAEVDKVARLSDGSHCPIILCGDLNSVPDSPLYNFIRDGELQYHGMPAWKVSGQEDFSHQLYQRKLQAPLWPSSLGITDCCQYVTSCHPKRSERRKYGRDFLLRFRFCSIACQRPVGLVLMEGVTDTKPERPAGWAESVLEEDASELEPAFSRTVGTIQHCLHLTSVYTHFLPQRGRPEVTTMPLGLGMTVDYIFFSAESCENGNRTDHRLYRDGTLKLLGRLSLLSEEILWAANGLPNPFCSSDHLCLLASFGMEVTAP

Target | log2 fold change (bafetinib) | log2 fold change [1] | log2 fold change (nilotinib) | log2 fold change [2] | log2 fold change (dasatinib) | log2 fold change [3] | log2 fold change [4] | log2 fold change [5] | log2 fold change (tipifarnib) | log2 fold change (mubritinib) | log2 fold change [6] | log2 fold change [7] | log2 fold change [8] | log2 fold change [9] | log2 fold change (entinostat) | log2 fold change (vorinostat) | log2 fold change (citarinostat) | log2 fold change (silmitasertib) | log2 fold change [10] | log2 fold change [11]
ARL6IP4 (UniProt Q66PJ3) | -0.042 | 0.002 | -0.012 | -0.459 (active) | 0.016 | 0.013 | 0.112 | -0.038 | 0.019 | 0.023 | -0.035 | 0.221 | 0.025 | 0.013 | -0.04 | -0.011 | 0.04 | -0.017 | -0.007 | -0.017
ATP6V1C1 (UniProt P21283) | -0.083 | 0.063 | -0.137 | -0.191 | -0.045 | 0.115 | -0.083 | -0.105 | 0.03 | 0.083 | -0.015 | -0.135 | -0.173 | -0.09 | 0.062 | 0.039 | 0.008 | 0.03 | 0.025 | -0.103
APPL1 (UniProt Q9UKG1) | -0.013 | -0.092 | -0.046 | 0.161 | -0.003 | 0.002 | 0.03 | -0.001 | -0.051 | -0.029 | -0.032 | -0.012 | -0.023 | -0.043 | -0.053 | 0.009 | 0.04 | 0.022 | -0.046 | 0.07
ANAPC2 (UniProt Q9UJX6) | -0.048 | 0.024 | -0.004 | -0.053 | -0.04 | 0.003 | -0.005 | -0.036 | -0.005 | 0.049 | 0.079 | -0.025 | -0.063 | -0.023 | 0.02 | 0.074 | 0.124 | 0.087 | 0.027 | -0.049
BPHL (UniProt Q86WA6) | -0.005 | 0.002 | -0.032 | -0.034 | -0.032 | -0.021 | 0.082 | 0.009 | 0.032 | -0.008 | -0.014 | -0.081 | 0.255 | -0.012 | 0.019 | -0.04 | -0.042 | -0.045 | -0.06 | 0.051
BZW1 isoform 3 (UniProt Q7L1Q6) | 0.002 | 0.167 | -0.124 | -0.138 | -0.283 | 0.03 | 0.017 | 0.011 | -0.364 | 0.089 | 0.071 | -0.054 | -0.246 | -0.093 | 0.165 | 0.209 | 0.075 | 0.02 | 0.019 | -0.081
ATP6AP1 (UniProt Q15904) | -0.052 | 0.025 | 0.024 | -0.041 | 0.016 | -0.041 | -0.081 | -0.064 | 0.011 | -0.051 | -0.033 | -0.208 | -0.149 | -0.04 | 0.025 | 0.063 | 0.035 | 0.043 | -0.005 | -0.087
ASS1 (UniProt P00966) | -0.113 | -0.001 | -0.017 | 0.021 | 0.013 | -0.017 | 0.093 | 0.06 | 0.005 | 0.009 | -0.054 | -0.184 | -0.087 | 0.026 | 0.096 | -0.052 | -0.037 | 0.02 | -0.013 | 0.013
BTAF1 (UniProt O14981) | -0.158 | 0.025 | -0.004 | -0.059 | -0.131 | 0.035 | 0.04 | -0.003 | -0.034 | -0.022 | -0.024 | -0.012 | -0.152 | -0.104 | 0.012 | 0.037 | 0.038 | 0.036 | -0.062 | 0.079
BLOC1S3 (UniProt Q6QNY0) | -0.02 | 0.006 | -0.067 | 0.031 | -0.051 | -0.022 | 0.017 | 0.078 | -0.103 | -0.027 | 0.057 | 0 | -0.014 | -0.023 | -0.06 | 0.039 | -0.018 | 0.006 | -0.013 | -0.014
BRAF, A0A2R8Y8E0 | – | – | -0.419 | 0.112 | – | -0.236 | – | 0.052 | – | 0.113 | – | 0.214 | -0.31 | – | – | – | – | -0.064 | – | –
AFG1L (UniProt Q8WV93) | -0.041 | – | -0.061 | -0.048 | -0.023 | 0.043 | 0.077 | 0.109 | 0.19 | 0.031 | -0.021 | 0.008 | 0.019 | -0.178 | 0.095 | – | -0.004 | 0.009 | -0.009 | -0.057
ARL4A (UniProt P40617) | 0.145 | – | – | – | – | – | – | – | – | 0.078 | – | -0.276 | -0.117 | – | – | – | – | 0.068 | – | –
AUNIP isoform 2 (UniProt Q9H7T9) | – | – | – | – | -0.284 | – | -0.006 | – | -0.844 (active) | – | -0.194 | -0.037 | – | 0.073 | 0.003 | – | – | – | – | –
BAIAP2 isoform 4 (UniProt Q9UQB8) | – | – | – | – | – | – | -0.018 | – | – | – | 0.019 | – | – | – | -0.095 | – | – | – | – | –
AP4S1 (UniProt Q9Y587) | 0.068 | – | -0.015 | -0.016 | -0.036 | 0.072 | -0.103 | – | 0.076 | -0.013 | -0.014 | 0.039 | -0.11 | 0.019 | 0.062 | – | 0.054 | -0.005 | -0.092 | 0.015
ACTR3B (UniProt Q9P1U1) | – | 0.035 | 0.036 | -0.082 | – | -0.001 | – | -0.051 | 0.129 | – | – | – | – | -0.217 | – | -0.067 | – | – | – | –
ANGEL1 (UniProt Q9UNK9) | 0.015 | – | – | – | – | – | – | -0.063 | – | – | – | – | – | -0.004 | – | – | – | – | – | –
ACOX3 (UniProt O15254) | 0.053 | – | 0.159 | -0.028 | – | 0.107 | -0.009 | – | 0.272 | -0.241 | -0.084 | 0.004 | -0.09 | 0.16 | 0.071 | – | 0.287 | -0.302 | -0.022 | -0.016
AKNA (UniProt Q7Z591) | – | – | – | – | – | – | -0.134 | – | 0.215 | – | -0.069 | – | – | – | 1.72 (active) | – | – | – | – | –
ATF7 isoform 6 (UniProt P17544) | 0.02 | – | -0.026 | -0.081 | 0.504 (active) | -0.019 | 0.055 | -0.266 | 0 | 0.018 | -0.113 | 0.138 | -0.123 | 0.268 | -0.045 | – | – | 0.067 | -0.044 | –
ADD3 isoform 2 (UniProt Q9UEY8) | – | 0.05 | – | – | -0.116 | – | 0.152 | -0.026 | -0.067 | -0.007 | 0.03 | 0.059 | -0.009 | -0.002 | -0.018 | -0.119 | 0.08 | -0.002 | 0.019 | -0.02
ACVR1 (UniProt Q04771) | – | -0.068 | – | – | 0.041 | – | 0.029 | – | -0.006 | -0.124 | 0.044 | 0.074 | 0 | 0.089 | 0.137 | -0.255 | 0.07 | 0.046 | -0.069 | 0.027
